The results in this text go back to the supplement of paper PMC6555819.

For this test, the system named is VDR:RXRa (NR concentration 270 nM, RXRa partner concentration 90 nM). Briefly: PBM binding z-score (relative to random genomic background probes); higher = stronger binding; sequences stand for … in GC…GCGATTGACAGCGTAGAATGAAGG
The procedure:
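Protein-binding microarray (Agilent 4x180K custom design, double-stranded 60-nt probes: 5' GC cap, 34-nt variable region, 24-nt constant primer region; full probe sequence given). Purified or IVT nuclear receptor:RXRα heterodimers (3:1 NR:RXRα, mostly 270:90 nM) or homodimers were incubated for 1 h in PBS with 2% milk and no ligand, then detected with Alexa488 antibodies. Fluorescence from o1-orientation probes (~5 replicates averaged) was converted to z-scores against 500 random hg19 background probes. Variable regions are seed direct-repeat (DR0–DR5) sites, all their single-nucleotide variants and half-site ablations.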
With ATCGAAAGGTCGAGGTGAGTACAGAGAAAGGGAA, the PBM binding z-score worked out at 4.25.

Sequence TCATATAGGTAAACGTGAAAGTCGAACGATATGA returned a PBM binding z-score of 0.503.

The sequence GCTCGGAGGACAAGGTCTGAGCTTTGTCCGTAGA displayed a PBM binding z-score of -0.681.

The sequence TCTTGTAGCTCAAGCAGGTTAAGAAAGCCTGAGT had a PBM binding z-score of -0.0447.

The sequence TGTCAAAGTTCAAAGATAACGTAAGTATCCACAC returned a PBM binding z-score of 4.23.

AGAATGAGGTTGTTAAGATCAGGGAATTGCGGTC returned a PBM binding z-score of 0.496.

TCGAGTAGGTTACCAGTGGGGCATTCAGCTTTCT: the PBM binding z-score was found to be 0.134.

Take CCTGCTGGGCCATTCAGAGGTCATTGATCATATG: the PBM binding z-score was determined as 4.03.

In turn, CCTAGCAGGCCAATCTGGGTCACTCAAGGCTTGA displayed a PBM binding z-score of 0.724.

As for CGACAAAGTTCAACTAAGGTAACGTAAAGCACGC, the PBM binding z-score was 4.67.

Consider TAGCCTAGGTCAGTTCGGGCCAGTATACGCTATA, for which the PBM binding z-score was 0.785.

Turning to CCGACTGGGGCAAAGGTTACTATACTCAGTACGA, the PBM binding z-score stood at 1.12.

With GCTGCTAGGTCAACTGATCGTCAGCTAAAGCTCG, the PBM binding z-score was found to be 1.13.

For the sequence GCTTTCGGGTCAAAGGTTATAGCATGAATAGAAT, the PBM binding z-score was determined as 5.79.

The sequence GTAACGAGGGCAAGTTGATAGCAGAGTTTGATGG came in with a PBM binding z-score of 1.09.

Sequence GCTTACGGGTCAAAGGGTATAGCATGAATAGAAT gave a PBM binding z-score of 5.84.

The sequence GCGACTGGGGCAAAGGAGGTTACCATAAGGTTGG displayed a PBM binding z-score of 1.26.

The sequence CGAACTAGGTCATCCAGGACAGTGAATACATTGA returned a PBM binding z-score of 4.73.

Sequence GTACCCAGGTGAATAGGTCGTTGATGAGTAGGCG came in with a PBM binding z-score of 0.54.

TGTCAAAGTTCAAAGGTAACGTGAGTATCCACAC came in with a PBM binding z-score of 5.2.

Sequence TTACCAAGGAGAGCTGAGGTCGTTGATCCAACTC returned a PBM binding z-score of 1.15.

Regarding CCTAGCAGGCCAGGGTCACTCGAGCATTTCGCTT, the PBM binding z-score was 2.54.

AGAATGAGGTTACGATCAGGGAAACAGAATACAT gave a PBM binding z-score of 1.43.

TCATATAGGTAATACAGGTGTAAGTCGGCATCTA displayed a PBM binding z-score of 1.17.

As for GCATATAGGTAATAGAAGGTGAAAGTCCGATTGT, the PBM binding z-score was found to be 0.0859.

GCTGCTAGGTCAACTGATGTTCAGCTAAAGCTCG yielded a PBM binding z-score of 1.61.

As for TCATATAAGTAAAAGGTGAAAGTCGGTGTGGTAA, the PBM binding z-score is 1.24.

Regarding CCTACTGCGCCACGAAAGGTCATTGATTCAGTGA, the PBM binding z-score was found to be 4.08.

With GCGACTGGGGCAAAGCACGTTACCATAAGGTTGG, the PBM binding z-score is -0.469.

The sequence TAGCCTAGGTCATGCGGGCCAGTCTAGTGTCGGC yielded a PBM binding z-score of 2.82.

Regarding GGAACGAGGGCAAAGTTGATAGCATCTGTCGACG, the PBM binding z-score came to 1.23.

As for TCTTGTAGCTCAGCAGGTTAAGAAAGCTGGCCAA, the PBM binding z-score was -0.236.

Consider AGTCAAAGTTCATCCAGGTAACGTAAGATATGCT, for which the PBM binding z-score is 5.39.

For the sequence TCTTGTAGATCAACGGTTAAGAAAGCCGAAGCCT, the PBM binding z-score turned out to be 0.234.

The sequence AGAACGAGGGCCATGAGTTGATAGCACGGGTGGC displayed a PBM binding z-score of 0.196.

CTTCGGAGGACAGAAGGTCAGAGCTGTCCGCTTT: the PBM binding z-score turned out to be 0.953.

Take CCTCGGAGGACAGAAGGTAAGAGCTGTCCGCTTT: the PBM binding z-score is -0.622.

With GGAAGGAGGGCAAAGTTGATAGCATCTGTCGACG, the PBM binding z-score came out at 0.964.

On to GCTGCTAGGTCAACTGATGGTCAGTTAAAGCTCG, for which the PBM binding z-score was determined as 1.85.

In turn, TCTAGTTGGTCAAAGGTCACTCACTCGAAATGCG yielded a PBM binding z-score of 4.92.
